Consider 10 molecules from PubChem BioAssay.

Active and inactive are the calls of the source.

A short description of this assay: plasmodial surface anion channel blockers, osmotic lysis – cell-based, P. falciparum Indochina, OD700, 1 h, primary screen (AID 1154). Conditions: P. falciparum Indochina infected RBC osmotic lysis, higher = more signal, called active from +8 up or from −8 down.
On to `COC(=O)[C@@]1(Cc2ccc(OC)cc2)[C@H]2c3cc(C(=O)N(C)C)n(Cc4ccc(C)o4)c3C[C@H]2CN1C(=O)c1ccccc1`, for which the z-score was 4.12 (inactive).
The same measure for `CCCCCN1CC=CC23O[C@@H]4/C=C\CCC(C)OC(=O)C4[C@H]2C(=O)N(C(CO)C(C)C)[C@@H]3C1=O` (stereo not given in full): 1.38 (inactive).
The same measure for `CCOC(=O)C[C@H]1[C@H](OC(=O)c2ccccc2-c2ccccc2)[C@@H](NC(=O)c2ccc3ccccc3n2)c2cc(OCCCO)ccc2N1C(=O)Cc1ccc(OC)cc1`: 5.91 (inactive); for `O=C1OCCC/C=C\[C@H]2OC34C=CCN(c5ccc6ccccc6c5)C(=O)[C@H]3N(CCO)C(=O)[C@@H]4C12` (stereo not given in full): 2.17 (inactive); for `O=C1N(Cc2ccccc2)c2ccccc2C[C@]12N=C(c1ccc(OCCCO)cc1)O[C@@H]2c1ccccc1`: 24.8 (active).
The same measure for `O[C@@H](Cc1ccccc1)[C@@H](/C=C/C1CC1)N(CC#Cc1ccccc1)Cc1ccccc1Br`: 2.05 (inactive).
Take `O=C(C1N=C(c2ccc(OCCCO)cc2)N(c2ccccc2)O1)N1CCCCC1` (stereo not given): the z-score was 13.2 (active).
The same measure for `CC(C)[Si]1(C(C)C)OCc2cc(-c3ccc(-c4ccc(Cl)c(Cl)c4)o3)nc(-c3ccccc3)c21`: 1.01 (inactive).
The same measure for `COc1ccc([Si](C)(C)[C@@H]2[C@@H](CCO)O[C@]3(C(=O)N(Cc4ccccc4)c4ccc(NC(=O)[C@H](C)O)cc43)[C@H]2C)cc1`: 12.8 (active).
The same measure for `COc1cc(NN2C(C(O)c3ccc(N(C)C)cc3)C=CC3C(=O)N(c4ccccc4)C(=O)C32)cc(OC)c1OC` (stereo not given): 1.76 (inactive).
